Screens deposited in PubChem by National Center for Advancing Translational Sciences (NCATS).
NPC1 prom act – qHTS Assay for NPC1 Promoter Activators; Huh7 NPC1 promoter luciferase reporter, 24 h; Potency, µM (highest dose often 9.22 µM), inactives show at the top dose activation, usual class: activators; 320,000 compounds, 2.4% hits; also: % of control where 0% means no effect; nearly all actives have a fitted effect of over 60% in size
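Luminescence from an NPC1 promoter-driven luciferase reporter in stably transfected Huh7 cells was measured after 24 h compound treatment at 37 °C, followed by 10 min ambient incubation with luciferase detection reagent.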
ELG1 genotoxic – qHTS screen for small molecules that induce genotoxicity in human embryonic kidney (HEK293T) cells expressing luciferase-tagged ELG1; HEK293T ELG1-luciferase reporter, luminescence, 16 h; Potency, µM (top dose mostly 46 µM), for the others: at the top dose activity change, positive = activation, most hits filed as activators; 330,000 compounds, 1.3% hits; AID 504466, 2011; also: % of control where 0% means no effect; nearly all actives have a fitted effect of over 60% in size
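Cells (2,000/well) expressing the ELG1-luciferase fusion are dosed by pin tool and kept 16 hr at 37 °C, 5% CO2. Signal comes from ONE-Glo luciferase reagent after 30 min at room temperature.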
FLuc counter – qHTS profiling assay for firefly luciferase inhibitor/activator using purifed enzyme and Km concentrations of substrates (counterscreen for miR-21 project); Luciferin 4-monooxygenase (Photinus pyralis), P08659; purified FLuc, Km substrates, luminescence inhibition; Potency, µM (top dose mostly 57.5 µM), inactives show top-dose activity change, negative = inhibition, hits mostly inhibitors; 360,000 compounds, 6.9% hits; AID 588342, 2011;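 also: plate controls were vehicle for no effect and reference inhibitor for full effect; nearly all actives have a fitted effect of over 55% in size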
Target sequence (P08659 whole entry, looked up): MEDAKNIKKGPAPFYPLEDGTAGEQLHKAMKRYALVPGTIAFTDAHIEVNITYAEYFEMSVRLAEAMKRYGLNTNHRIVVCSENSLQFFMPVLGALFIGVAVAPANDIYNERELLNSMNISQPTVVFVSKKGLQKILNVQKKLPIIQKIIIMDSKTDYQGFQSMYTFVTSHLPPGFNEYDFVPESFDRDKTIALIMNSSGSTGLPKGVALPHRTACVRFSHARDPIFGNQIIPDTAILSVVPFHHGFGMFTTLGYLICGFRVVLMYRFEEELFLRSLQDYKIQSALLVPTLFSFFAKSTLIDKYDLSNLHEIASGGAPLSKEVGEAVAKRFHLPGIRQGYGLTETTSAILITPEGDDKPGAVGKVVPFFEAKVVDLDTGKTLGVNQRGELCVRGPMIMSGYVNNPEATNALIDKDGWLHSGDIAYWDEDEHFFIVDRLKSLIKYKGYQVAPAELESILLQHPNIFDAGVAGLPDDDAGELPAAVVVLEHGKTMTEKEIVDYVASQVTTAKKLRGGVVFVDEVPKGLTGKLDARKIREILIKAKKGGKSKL
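Purified P. pyralis luciferase, 10 nM final, with Km-level 10 uM D-luciferin and 10 uM ATP in 50 mM Tris acetate pH 7.5, 10 mM Mg acetate, 0.01% Tween-20, 0.05% BSA; 6-point qHTS titration about 60 µM downward; luminescence read.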
Rab9 prom act – qHTS Assay for Rab9 Promoter Activators; Huh7 Rab9 promoter-luciferase reporter, luminescence, 24 h; Potency, µM (series often up to 9.22 µM), for inactives: at the top dose activation, negative = inhibition, actives largely listed as activators; 320,000 compounds, 2.8% hits; AID 485297, 2010; also: % of control where 0% means no effect; nearly all actives have a fitted effect of over 60% in size
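Quantitative HTS format; Huh7 Rab9-luciferase reporter cells (1500/well) receive compound 2 h post-plating, incubate 24 h at 37 °C, then get luciferase reagent for 10 min before luminescence reading.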
ELG1 DNA repair – qHTS screen for small molecules that inhibit ELG1-dependent DNA repair in human embryonic kidney (HEK293T) cells expressing luciferase-tagged ELG1. 330,000 compounds, 2.3% hits. HEK293T ELG1-luciferase reporter, luminescence, 16 h; DNA damage induced by 5-fluorouridine. Potency, µM (series often up to 46.1 µM), for inactives: at the highest dose activity change, negative = inhibition, actives largely listed as inhibitors; also: % is scaled to controls: 0 for no effect and ±100 for the full control effect; nearly all actives have a fitted effect of over 55% in size
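Reporter activity after DNA damage by 5-fluorouridine is monitored. Compound-treated cells incubate 16 hr at 37 °C, then ONE-Glo is added for 30 min before luminescence reading.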
SMN2 splice enh – qHTS Assay for Enhancers of SMN2 Splice Variant Expression; HEK293 SMN2-luciferase splicing reporter, luminescence, 30-36 h; Potency, µM (top dose mostly 46.1 µM), without a hit: top-dose activity change, positive = activation, hits mostly activators; 210,000 compounds, 2.8% hits; also: % of control where 0% means no effect; nearly all actives have a fitted effect of over 55% in size
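qHTS luciferase splicing reporter: luminescence rises when SMN2 exon 7 is included in transfected HEK293 cells. Compound exposure lasted 30-36 h at 37C, with 4.5 mM final sodium butyrate as control, followed by a ONE-Glo read.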
The depositor's hits bear a star; ! = not active in a repeat; [ ] = dose if it differs, or a comment. The list is not random: actives were taken first. Their share in the collection is about 9.4%. Calls follow the shape of the dose curve; as a rule, active = well fitted curve in the direction sought with a large enough effect; inconclusive = small, poorly fitted or top-dose-only effect, or another doubt; inactive = no such curve, though single readings can be large; an effect the other way counts as inactive or inconclusive. Potency is read from the fitted curve at half-maximal effect.

How did Cc1ccc(-n2cnc3c(sc4nccc(N(C)C)c43)c2=O)cc1 do in these assays?
NPC1 prom act: 20.9%; ELG1 genotoxic: -15.5%; FLuc counter: -3.3%; Rab9 prom act: 9.2%; ELG1 DNA repair: 10µM*; SMN2 splice enh: 22.6%

Results for Cc1ccc(Cl)cc1N1CCN(c2nc3ccccc3c3nc(-c4cccnc4)nn23)CC1 ?
FLuc counter: -4.7%; SMN2 splice enh: -3.3%

What do the screens show for `O=C(O)c1ccc(/C=N/O)cc1`?
NPC1 prom act: -4.5%; ELG1 genotoxic: 0.7%; FLuc counter: 0.3%; Rab9 prom act: -0.6%; ELG1 DNA repair: 4.5%

What do the screens show for `COc1ccc(C(=O)N/N=C/c2c[nH]c3ccccc23)cc1`?
NPC1 prom act: inconclusive; ELG1 genotoxic: 3.4%; FLuc counter: 13.5µM*; Rab9 prom act: 25.9%; ELG1 DNA repair: inconclusive

How did Cc1ccsc1/C=C1\CCc2ccccc2C1=O do in these assays?
NPC1 prom act: inconclusive; ELG1 genotoxic: inconclusive; FLuc counter: 0.19µM*; Rab9 prom act: 0.794µM*; ELG1 DNA repair: inconclusive; SMN2 splice enh: 10µM*

Results for Cc1cc(C)cc(NC(=O)C2CCCN(c3ncccn3)C2)c1 (centres undefined) ?
NPC1 prom act: -2.2%; ELG1 genotoxic: -10.2%; FLuc counter: -1.9%; Rab9 prom act: -0.8%; ELG1 DNA repair: -5.1%

How did Cc1cc(C)c(S(=O)(=O)N2CCN(CCN3C(=O)c4cccc5cccc(c45)C3=O)CC2)cc1[N+](=O)[O-] do in these assays?
NPC1 prom act: -6.4%; ELG1 genotoxic: 8.0%; FLuc counter: -0.8%; Rab9 prom act: 1.1%; ELG1 DNA repair: 3.66µM*; SMN2 splice enh: -8.4%

What do the screens show for `COc1ccc(C(=O)N/N=C\c2ccoc2)cc1`?
NPC1 prom act: inconclusive; ELG1 genotoxic: inconclusive; FLuc counter: 19µM*; Rab9 prom act: 25.8%; ELG1 DNA repair: inconclusive

What do the screens show for `Cc1c(Cl)cccc1NC(=O)C[C@H]1Sc2ccccc2NC1=O`?
SMN2 splice enh: -6.4%[9.22 µM]

How did O=C(N/N=C/c1ccc2c(c1)OCO2)c1cc(-c2ccncc2)nc2ccccc12 do in these assays?
NPC1 prom act: -18.5%; ELG1 genotoxic: 4.4%; FLuc counter: 12µM*; Rab9 prom act: -22.5%; ELG1 DNA repair: -24.2%; SMN2 splice enh: -26.3%

Results for COc1ccccc1C(=O)Nc1ccc(OCC(=O)N2CC(C)CC(C)C2)cc1 (centres undefined) ?
NPC1 prom act: 1.2%; ELG1 genotoxic: 1.5%; FLuc counter: 10.7µM*; Rab9 prom act: -3.3%; ELG1 DNA repair: -15.1%

What do the screens show for `CCOCCCNC(=O)c1ccc(OC)cc1`?
NPC1 prom act: 13.8%; ELG1 genotoxic: inconclusive; FLuc counter: 2.8%[2.3 µM]; Rab9 prom act: 28.7%; ELG1 DNA repair: inconclusive; SMN2 splice enh: 28.2µM*

How did Cc1ccc(NC(=O)CSc2nc3ccccc3c3nc(CCn4c(C)nc5ccccc54)nn23)cc1F do in these assays?
FLuc counter: -0.1%

How did S=C1SCN(Cc2cccnc2)CN1Cc1cccnc1 do in these assays?
NPC1 prom act: -32.3%; ELG1 genotoxic: -12.6%; FLuc counter: -0.7%; Rab9 prom act: -43.2%; ELG1 DNA repair: 23.1µM*

How did Cc1cc(NC(=O)CSc2nc(C(C)C)nc3c2c(=O)n(C)c(=O)n3C)no1 do in these assays?
NPC1 prom act: 0.2%; ELG1 genotoxic: -5.2%; FLuc counter: 0.0%; Rab9 prom act: -5.3%; ELG1 DNA repair: -20.3%; SMN2 splice enh: -13.7%

How did O=C(c1cccc(S(=O)(=O)N2CCOCC2)c1)N(Cc1nnc(-c2ccccc2Cl)o1)C1CC1 do in these assays?
NPC1 prom act: -3.9%; ELG1 genotoxic: 0.0%; FLuc counter: inconclusive; Rab9 prom act: -1.6%; ELG1 DNA repair: inconclusive

What do the screens show for `COc1cccc(N2CCN(c3c(C#N)c(C(F)(F)F)nn3C)CC2)c1`?
NPC1 prom act: 1.1%; ELG1 genotoxic: -16.5%; FLuc counter: 3.5%; Rab9 prom act: -2.1%; ELG1 DNA repair: 14.6µM*; SMN2 splice enh: -65.1%

What do the screens show for `COc1ccccc1C(=O)NCCC(=O)NCC(c1ccccc1)N(C)C` (centres undefined)?
NPC1 prom act: 2.2%; ELG1 genotoxic: 6.3%; FLuc counter: 13.5µM*; Rab9 prom act: -2.0%; ELG1 DNA repair: 20.4%
